Activity calls are given as the source filed them.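 Rule for the calls, unless noted: active = inhibition above 20% together with a positive visual image hit; inconclusive = visual image hit but inhibition not above 20%; inactive = no visual image hit.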
Assays:
[1] = inhibitors of TNFa-induced NFkB p65 translocation, primary screen, imaging, HUVEC, MLSMR starter and 10KST1 sets (AID 438); settings: HUVEC TNFa-induced p65 nuclear translocation; cell count: measured here: nuclei count (cytotoxicity indicator), at 2.08 µM; inhibition: at 2 µM, stronger effect = higher value, 0% TNFa-plus-vehicle, 100% no-TNFa wells;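 note: compound added about 3h40 before a 20 min TNFalpha stimulation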;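 for inhibition: signal is the nuclear over cytoplasmic p65 intensity ratio per well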
[2] = reduction of polyQ htt aggregates in cells – imaging, exon1htt(103Q)mCFP cells, high-content imaging, primary screen (AID 483;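 active = visual image review flags a hit and inhibition of aggregation exceeds 20%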;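 note: compound exposure lasted 3 days before fixation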;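 for nuclei count: percent of the per-plate median nuclei count of sample wells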); settings: exon1htt(103Q)mCFP cell line, aggregate imaging, at 2 µM; inhibition of aggregation: stronger effect = higher value; nuclei count: measured here: cell count, toxicity
[3] = endothelial E-selectin expression blockers – imaging, HUVEC, immunofluorescence, MLSMR starter and 10KST1 sets, primary screen (AID 487;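 active = visually confirmed hit in the image check and inhibition above 20%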;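 for inhibition: signal is fraction of cell area covered by stained E-selectin grains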;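 for nuclei count: 100% = median nuclei count of all wells on the same plate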); settings: HUVEC TNFalpha-induced E-selectin immunofluorescence imaging, at 2 µM; inhibition: stronger effect = higher value; nuclei count: measured here: cell number, toxicity
[4] = biological target: Voltage-gated potassium channel subunit beta-2 (Rattus norvegicus) (UniProt P62483); assay: inhibitors of rat Kvbeta2 reductase activity – biochemical, NADPH fluorescence, primary screen (AID 622;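 active = fluorescence slope higher than the sample average by over 3 SD, cut at about -0.22 in these data, passing the limit was not always enough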;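 note: slope of raw intensity against log time taken from 70 to 1610 s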); settings: recombinant KvBeta, 4-cyanobenzaldehyde reduction, at 10 µM, stronger effect = higher value
[5] = biological target: Voltage-gated potassium channel subunit beta-2 (Rattus norvegicus) (UniProt P62483); assay: enhancers of rat Kvbeta2 NADPH turnover – biochemical, NADPH fluorescence, primary screen (AID 623;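 active = NADPH fluorescence slope more negative than the mean of all samples by about 3 SD, 99.7% confidence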;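 note: fluorescence intensity change per second fitted from 20 to 320 s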); settings: Recombinant KvBeta, NADPH fluorescence decrease slope, 10 min; at 10 µM; stronger effect = lower value
[6] = biological target: Alpha-2C adrenergic receptor (Homo sapiens) (UniProt P18825); assay: compounds altering alpha2C-coupled GIRK flux – cell-based, HEK293 alpha2C/GIRK1/2, thallium flux, primary screen (AID 624;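 active = fluorescence slope after compound addition differing from the mean of all screened samples at 99.7% confidence, in either direction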;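 note: slope of fluorescence ratio to pre-addition baseline per second over 15 to 24 s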); settings: thallium flux BTC fluorescence, at 10 µM, actives lie on both sides
[7] = blockers of RIG-like receptor reporter activation – cell-based, Sendai virus stimulus, luciferase, 10K MLSCN set, TLR/RLR signaling modifier project, primary screen (AID 602276;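 active = inhibition at or above 50% at 10 µM; inactive = inhibition below 50%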;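 note: firefly luciferase from ISG56 promoter only with Renilla not read in this screen; 0% = Sendai virus plus DMSO and 100% = medium plus DMSO without virus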); settings: HEK293 RL24 IRF3 luciferase reporter, at 10 µM, stronger effect = higher value
[8] = TLR3 IRF3 reporter activation blockers – cell-based, poly I:C stimulus, luciferase, 10K MLSCN set, primary screen (AID 602277;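 active = inhibition of the reporter signal at or above 50%; inactive = inhibition below 50%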); settings: HEK293-TLR3 RL24 IRF3 luciferase reporter, at 10 µM, stronger effect = higher value

Alpha-2C adrenergic receptor (Homo sapiens), sequence (P18825 whole entry, looked up): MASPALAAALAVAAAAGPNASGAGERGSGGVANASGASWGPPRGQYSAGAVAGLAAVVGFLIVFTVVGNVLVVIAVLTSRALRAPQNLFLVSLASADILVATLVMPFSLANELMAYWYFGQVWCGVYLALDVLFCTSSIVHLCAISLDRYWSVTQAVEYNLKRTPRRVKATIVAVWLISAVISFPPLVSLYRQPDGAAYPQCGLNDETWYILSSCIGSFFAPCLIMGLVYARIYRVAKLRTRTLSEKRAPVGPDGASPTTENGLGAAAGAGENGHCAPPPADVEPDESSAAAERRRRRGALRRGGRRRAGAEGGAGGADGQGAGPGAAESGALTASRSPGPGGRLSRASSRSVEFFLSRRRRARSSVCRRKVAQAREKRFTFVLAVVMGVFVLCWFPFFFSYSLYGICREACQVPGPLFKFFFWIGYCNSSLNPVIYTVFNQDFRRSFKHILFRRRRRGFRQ
Voltage-gated potassium channel subunit beta-2 (Rattus norvegicus), sequence (P62483 whole entry, looked up): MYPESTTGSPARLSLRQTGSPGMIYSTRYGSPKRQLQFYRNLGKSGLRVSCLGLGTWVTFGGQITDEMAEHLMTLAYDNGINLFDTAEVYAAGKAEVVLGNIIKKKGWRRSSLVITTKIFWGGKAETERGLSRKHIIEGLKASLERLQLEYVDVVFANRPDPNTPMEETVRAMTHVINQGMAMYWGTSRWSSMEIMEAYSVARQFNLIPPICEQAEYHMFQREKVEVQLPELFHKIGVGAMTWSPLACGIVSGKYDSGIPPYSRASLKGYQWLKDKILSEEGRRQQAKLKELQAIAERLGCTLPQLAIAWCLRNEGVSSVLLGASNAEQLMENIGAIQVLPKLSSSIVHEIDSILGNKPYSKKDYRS

SMILES	cell count [1]	inhibition [1]	inhibition of aggregation [2]	nuclei count [2]	inhibition [3]	nuclei count [3]	fluorescence slope [4]	NADPH fluorescence slope [5]	slope [6]	inhibition [7]	inhibition [8]
Cc1cccc(Cn2c(SCC(=O)Nc3ccccc3)nc3c2c(=O)[nH]c(=O)n3C)c1	467	5.4% (inactive)	44.6% (inactive)	83.4%	4.7% (inactive)	89.8%	-0.394 (inactive)	2.9e-05 (inactive)	0.0074 (inactive)	14.6% (inactive)	13.4% (inactive)
CCN1CCN(C(=O)Cn2ncc3ccsc3c2=O)CC1	697	-1.8% (inactive)	27.4% (inactive)	96.5%	-54.3% (inactive)	120%	-0.571 (inactive)	-8e-06 (inactive)	0.00578 (inactive)	3.05% (inactive)	26.3% (inactive)
O=C(Cn1cnc2c(cnn2-c2ccc(F)cc2)c1=O)N1CCCc2ccccc21	427	1.5% (inactive)	2.1% (inactive)	104%	-61.6% (inactive)	110%	-0.628 (inactive)	-5.2e-05 (inactive)	0.00385 (inactive)	11.3% (inactive)	6.11% (inactive)
Cc1ccc(S(=O)(=O)N2CCN(S(C)(=O)=O)C2c2ccccc2)cc1 (centres undefined)	464	0% (inactive)	10.2% (inactive)	93.5%	11.6% (inactive)	114%	-0.372 (inactive)	-4.8e-05 (inactive)	0.00576 (inactive)	8.09% (inactive)	26.1% (inactive)
CC1=C(C(=O)NCc2ccco2)C2(CCC(C)CC2)OC1=O (centres undefined)	438	7.7% (inactive)	22.4% (inactive)	62.3%	-20.5% (inactive)	106%	-0.513 (inactive)	-2.5e-05 (inactive)	0.00707 (inactive)	23% (inactive)	23.3% (inactive)
NC(=O)CN1C(=O)C(O)(CC(=O)c2ccccc2O)c2ccccc21 (centres undefined)	641	-0.3% (inactive)	-4.7% (inactive)	122%	-65.3% (inactive)	133%	-0.395 (inactive)	-4.6e-05 (inactive)	0.00547 (inactive)	12.7% (inactive)	38.5% (inactive)
CCn1c(SCC(=O)c2ccc(C)cc2)nnc1-c1ccoc1C	446	-11.7% (inactive)	3.7% (inactive)	77.4%	-138% (inactive)	119%	-0.329 (inactive)	-6.6e-05 (inactive)	0.00433 (inactive)	-8.3% (inactive)	-36.4% (inactive)
CC1(C)CC(=O)C(C#N)=C(NCCCO)C1	471	5% (inactive)	-2.8% (inactive)	98.2%	42.4% (inactive)	109%	-0.536 (inactive)	-3.8e-05 (inactive)	0.00419 (inactive)	11.1% (inactive)	9.83% (inactive)
COC(=O)c1cccc(S(=O)(=O)N2CCC(C)CC2)c1	326	-10.3% (inactive)	11.2% (inactive)	95.5%	-70.6% (inactive)	93%	-0.547 (inactive)	5.2e-05 (inactive)	0.00519 (inactive)	0.114% (inactive)	-2.56% (inactive)
CCC1SC2=NC(C)=C(C(=O)OC)C(c3ccc(C)cc3)N2C1=O (centres undefined)	562	-11.1% (inactive)	-9.6% (inactive)	111%	-57.6% (inactive)	103%	-0.591 (inactive)	-6.5e-05 (inactive)	0.0061 (inactive)	-10.4% (inactive)	-17.2% (inactive)
c1ccc(N2CCN(Cc3cn4cccnc4n3)CC2)cc1	683	-18.4% (inactive)	-18.4% (inactive)	107%	-36.1% (inactive)	101%	-0.494 (inactive)	-4e-06 (inactive)	0.00602 (inactive)	8.99% (inactive)	18.5% (inactive)
Cn1cnc2cc(NC(=O)c3ccc(Cl)cc3)ccc21	829	6.9% (inactive)	22.8% (inactive)	74.5%	3.1% (inactive)	106%	-0.387 (inactive)	2.4e-05 (inactive)	0.00603 (inactive)	-39.3% (inactive)	-143% (inactive)
NC(=O)c1cccc2c1C(=O)N(C1CCCCC1)C2	836	-0.6% (inactive)	-14.1% (inactive)	91.2%	-26.1% (inactive)	117%	-0.569 (inactive)	-1.8e-05 (inactive)	0.00605 (inactive)	5.66% (inactive)	24.7% (inactive)
COC(=O)c1sc(N2C(=O)C(O)=C(C(=O)c3ccc(C)o3)C2c2ccc(F)cc2)nc1C (centres undefined)	325	3% (inactive)	10.4% (inactive)	96.6%	35.1% (inactive)	109%	-0.419 (inactive)	-5.6e-05 (inactive)	0.0054 (inactive)	18.3% (inactive)	4.43% (inactive)

— PubChem BioAssay
